PubChem BioAssay
Active and inactive are the calls of the source.

What was measured:
[1] = test system: XIP peptide (Xip251-270) binding; assay: XIP fragment 251-270 binding compounds – biochemical, small-molecule microarray, fluorescence 635/667 nm, 0.1 µg/mL protein, primary screen (AID 1182); settings: fluorescent protein binding, 635 nm, higher = more signal, called active from +8 up or from −8 down
XIP peptide (Xip251-270) = assay: compounds binding XIP fragment 251-270 – biochemical, small-molecule microarray, fluorescence 635/667 nm, 0.5 µg/mL protein, primary screen (AID 1183); settings: fluorescence 635 nm, higher = more signal
[2] = blood-stage malaria parasite viability loss – strain 3D7, DAPI fluorescence, 100 nL, primary screen (AID 1184);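 also: parasites grown inside human red blood cells in medium with human serum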; settings: P. falciparum 3D7 growth, 3 d, higher = more signal
[3] = target: Homeobox protein Hox-A13 (Mus musculus) (UniProt Q62424); assay: disruptors of Hoxa13 oligonucleotide interaction – biochemical, fluorescence polarization, labeled oligonucleotide, primary screen (AID 1185); settings: Hoxa13:DNA binding, 15 min, higher = more signal, called active from +8 up or from −8 down
Chain of Homeobox protein Hox-A13 (Mus musculus) (Q62424 whole entry, looked up): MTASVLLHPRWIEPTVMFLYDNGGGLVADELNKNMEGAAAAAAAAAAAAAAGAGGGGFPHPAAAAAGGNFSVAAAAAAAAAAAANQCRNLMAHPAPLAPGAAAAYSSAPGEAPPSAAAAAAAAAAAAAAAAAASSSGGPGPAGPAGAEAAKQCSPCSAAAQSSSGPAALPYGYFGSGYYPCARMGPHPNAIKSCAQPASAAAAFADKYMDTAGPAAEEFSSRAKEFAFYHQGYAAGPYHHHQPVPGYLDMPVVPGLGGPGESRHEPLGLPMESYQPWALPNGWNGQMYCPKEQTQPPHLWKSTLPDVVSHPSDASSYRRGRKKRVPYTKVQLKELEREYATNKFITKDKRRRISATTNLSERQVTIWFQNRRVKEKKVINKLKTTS

SMILES	composite z-score [1]	composite z-score (XIP peptide (Xip251-270))	z-score [2]	z-score [3]
Cc1ccc(C(C)C)n1C(=O)OC(C)(C)C	-0.488 (inactive)	-0.0079	0.271	0.936 (inactive)
O=C1C2=CC[C@H]3C(=O)N(C4CCCCC4)C(=O)[C@H]3[C@H]2[C@H](O)[C@@H]2O[C@H]12	0.381 (inactive)	-0.274	-1.98	-5.22 (inactive)
C=CC[C@@H]1C=C[C@H](ON=C(C)CCN2CCCc3nc(C)c(C)cc32)[C@@H](CO)O1	1.59 (inactive)	0.241	-2.16	-7.32 (inactive)
CON=C(C)CCN1CCCc2nc(C)c(C)cc21	-0.0879 (inactive)	0.428	-0.18	-7.51 (inactive)
C#CCCCON=C1C[C@@H](O)[C@@H](O)[C@@H]2[C@@H]3C(=O)N(C[C@@H]4CCCO4)C(=O)[C@@H]3CC[C@H]12	0.241 (inactive)	0.317	0.211	-1.28 (inactive)
